# From PubChem BioAssay AID493192 (National Center for Advancing Translational Sciences (NCATS), 2011)
# Inconclusive results are not listed. A number with no mark means an inactive call. The source made the active and inactive calls. Calls follow the shape of the dose curve; as a rule, active = well fitted activation curve with a large enough effect; inconclusive = small, poorly fitted or top-dose-only effect; inactive = no such curve, though single readings can be large or run the other way.
# Assay: qHTS Assay for Identifying a Potential Treatment of Ataxia-Telangiectasia: Hit Validation;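 also: phospho-KAP1 level by AlphaLISA as a proxy for ATM-like kinase activity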; as to activity change, positive = activation: 0% is about no effect
# Conditions: Ataxia-telangiectasia cell-based hit validation qHTS, in ATM-null A-T patient fibroblasts; series mostly up to 76.9 µM; activity change, positive = activation: at the top concentration
# In short: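 KAP-1 phosphorylation was read by AlphaLISA as a measure of ATM-like activity in ATM-null F2112 fibroblasts. Compounds spanned up to 76.7 uM final, with 60 min exposure at 37C and a 6 hr detection incubation at 25C.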
# Potency is read from the fitted curve at half-maximal effect.
SMILES,"activity change, positive = activation",Potency
Brc1c(C[n+]2ccccc2)nc2ccccn12,39.5%,–
CN(C)c1cc(Nc2ccc(O)cc2)c([N+](=O)[O-])c2nonc12,8.03%,–
CCC(C)N1C(=S)SC(C)(C)C1N(O)C(=O)NC1CCCCC1 (configuration not stated),-7.23%,–
O=C(CN1CCN(Cc2ccccc2)CC1)Nc1ccc(Cl)cc1,10.5%,–
O=C(C[n+]1ccc2c(c1)nnn2-c1ccccc1)c1ccc(Cl)cc1,6.83%,–
CSc1nc2ccccc2nc1N(C)S(=O)(=O)c1ccc(C)cc1,–,58.2 µM (active)
Cc1ccc(C(C)C)c(OCCN2CCc3ccccc3C2)c1,–,32.8 µM (active)
CN(C)S(=O)(=O)c1ccc(NC(=O)c2ccc([N+](=O)[O-])cc2)cc1,1.74%,–
Cc1cc(C)c2c(Cn3ccnc3)cc(=O)oc2c1,-11.2%,–
O=C(COc1ccccc1Cl)NCCCNC(=O)c1cnccn1,-0.803%,–
CC1=NOC2(C1)N(C)c1ccccc1C2(C)C (configuration not stated),2.08%,–
Cc1nc(SCC(=O)Nc2cc(C(N)=O)cc(C(N)=O)c2)c2c(C)c(C)sc2n1,1.61%,–
CC1(C)CC2(CCO1)OC(=O)CC2C(=O)Nc1c(Cl)cccc1Cl (configuration not stated),-4.17%,–
O=C(NC12CC3CC(CC(C3)C1)C2)c1cccc(OC(F)F)c1,-1.74%,–
CCC(=O)Nc1ccc(S(=O)(=O)c2ccc(NC(=O)CC)cc2)cc1,-2.41%,–
Cc1cc(C)n2nc(C(=O)OCCOc3ccc(F)cc3)nc2n1,–,58.2 µM (active)
Fc1ccc(C2=NOC(c3nnc(-c4ccccc4)o3)C2)cc1 (configuration not stated),0.803%,–
COc1ccccc1N1CCN(C(=O)c2cc(=O)c3c(C)cc(C)cc3o2)CC1,-2.01%,–
O=C(CN1C(=O)c2cccc([N+](=O)[O-])c2C1=O)NCc1ccccc1,-2.8%,–

SMILES,"activity change, positive = activation",Potency
Cc1ccc(C(=O)c2c(C)oc3c2C(=O)C(=O)c2ccccc2-3)cc1,–,26 µM (active)
Cc1ccc(NC(=O)CSc2nnc([C@H](C)NC(=O)OC(C)(C)C)o2)c(C)c1,–,26 µM (active)
O=C(Nc1ccc(N2CCCC2)cc1)c1ccc(Cl)cc1Cl,-10.5%,–
Cc1cccc(C)c1NC(=O)COC(=O)c1cc(=O)c2ccccc2o1,1.61%,–
CC(=O)Nc1ccc(S(=O)(=O)NCC2(N3CCOCC3)CCCCC2)cc1,0.803%,–
CN(CCc1ccccn1)C(=O)c1cc(COc2ccc(F)cc2F)on1,-13.6%,–
CC12CCC(C(=O)NNc3ccc([N+](=O)[O-])cc3)(OC1=O)C2(C)C (configuration not stated),-1.04%,–
O=C1NC(NS(=O)(=O)c2ccc(Cl)cc2)(C(F)(F)F)C(=O)N1CCc1ccccc1 (configuration not stated),17.5%,–
CN(C)Cc1ccc(F)cc1Sc1cc(Cl)ccc1Cl,-6.02%,–
CCOC(=O)CNS(=O)(=O)Cc1ccccc1,7.69%,–
NC(=O)c1cc2ccccc2o/c1=N/NC(=O)c1cccc(F)c1,25.9%,–
O=C(C[n+]1cccc2ccccc21)c1ccc(NC(=O)c2ccccc2)cc1,0.803%,–
C/C=C\C=C/C(=O)Nc1cccc(C2=NOC3(C2)C[C@@H](C(N)=O)N(C(=O)COc2ccc(Cl)cc2)C3)c1 (some centres not stated),20.1%,–
CCC(=O)NC1=C(Cl)C(=O)C(NC(=O)CC)=C(Cl)C1=O,5.21%,–
O=C(CCC(=O)c1ccc(F)cc1)Nc1cccc(Br)c1,14%,–
Cc1nnc(SCC(=O)NC(=O)Nc2ccc3c(c2)OCCO3)n1N,-7.23%,–
CCOc1cccc(/C=C/c2ccc3cccc(O)c3n2)c1OC,–,32.8 µM (active)
CCOC(=O)c1ccc(-n2c(C)nc3ccc(Br)cc3c2=O)cc1,0.803%,–
